Data published in the supplement of paper PMC6555819.

What was measured:
Assay in all cases: PBM binding z-score (relative to random genomic background probes); higher = stronger binding; sequences stand for … in GC…GCGATTGACAGCGTAGAATGAAGG
[1] = test system: FXR:RXRa (NR concentration 270 nM, RXRa partner concentration 90 nM)
How it was run: (§1)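 Ligand-free nuclear receptor dimers were bound for 1 h to custom Agilent 4×180K protein-binding microarrays. Detection used antibodies against each partner (one per run). Binding z-scores rest on regression-normalized fluorescence, with random background probes as the reference.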

[2] = test system: LXRa:RXRa (NR concentration 270 nM, RXRa partner concentration 90 nM)
How it was run: as §1

[3] = test system: LXRa homodimer (NR concentration 270 nM)
How it was run: as §1

[4] = test system: LXRb:RXRa (NR concentration 270 nM, RXRa partner concentration 90 nM)
How it was run: as §1

[5] = test system: LXRb homodimer (NR concentration 270 nM)
How it was run: as §1

[6] = test system: PPARa:RXRa (NR concentration 270 nM, RXRa partner concentration 90 nM)
How it was run: as §1

[7] = test system: PPARg:RXRa (NR concentration 180 nM, RXRa partner concentration 90 nM)
How it was run: as §1

[8] = test system: PPARg:RXRa 270nM:90nM, anti-RXR (NR concentration 270 nM, RXRa partner concentration 90 nM)
How it was run: as §1

[9] = test system: PPARg:RXRa 30nM:10nM, anti-RXR (NR concentration 30 nM, RXRa partner concentration 10 nM)
How it was run: as §1

[10] = test system: PPARg:RXRa 90nM:30nM, anti-RXR (NR concentration 90 nM, RXRa partner concentration 30 nM)
How it was run: as §1

[11] = test system: PPARg:RXRa DBDmut IVT, anti-RXR (DBD mutation: RXRa K156A/R161A, NR concentration 270 nM, RXRa partner concentration 90 nM)
How it was run: as §1

[12] = test system: PPARg:RXRa IVT, anti-PPARg (NR concentration 270 nM, RXRa partner concentration 90 nM)
How it was run: as §1

[13] = test system: PPARg DBDmut:RXRa IVT, anti-PPARg (DBD mutation: PPARg1 K132A/R137A, NR concentration 270 nM, RXRa partner concentration 90 nM)
How it was run: as §1

[14] = test system: PPARg DBDmut IVT, anti-PPARg (DBD mutation: PPARg1 K132A/R137A, NR concentration 270 nM)
How it was run: as §1

[15] = test system: PPARg homodimer (NR concentration 180 nM)
How it was run: as §1

[16] = test system: PXR:RXRa (NR concentration 270 nM, RXRa partner concentration 90 nM)
How it was run: as §1

[17] = test system: PXR homodimer (NR concentration 270 nM)
How it was run: as §1

[18] = test system: RARa:RXR (NR concentration 270 nM, RXRa partner concentration 90 nM)
How it was run: as §1

[19] = test system: RARa homodimer (NR concentration 270 nM)
How it was run: as §1

[20] = test system: RARb:RXRa (NR concentration 270 nM, RXRa partner concentration 90 nM)
How it was run: as §1

Sequence	PBM binding z-score [1]	PBM binding z-score [2]	PBM binding z-score [3]	PBM binding z-score [4]	PBM binding z-score [5]	PBM binding z-score [6]	PBM binding z-score [7]	PBM binding z-score [8]	PBM binding z-score [9]	PBM binding z-score [10]	PBM binding z-score [11]	PBM binding z-score [12]	PBM binding z-score [13]	PBM binding z-score [14]	PBM binding z-score [15]	PBM binding z-score [16]	PBM binding z-score [17]	PBM binding z-score [18]	PBM binding z-score [19]	PBM binding z-score [20]
CCTACCGGGCCAAGGTCATTGATCAGTCAAAGCA	3.14	3.01	1.23	2.66	-0.522	3.66	1.86	2.48	0.154	1.76	0.244	1.19	-0.794	-1.36	1.88	3.79	1.52	4	0.296	3.42
GGAACGAGGGCAAAGTTGTTAGCATCTGTCGACG	0.763	0.635	-0.337	0.517	-0.419	2.61	3.61	4.82	2.96	4.84	3.85	3.57	0.128	-0.75	0.469	0.802	0.198	0.675	0.0341	2.31
ATCTCTAGGTAAGACTCAGATCAGTGAAGAACGC	0.264	0.336	0.262	-0.0617	0.692	-0.153	0.264	0.0019	0.134	0.3	1.51	1.26	-0.0293	0.583	0.669	-0.381	0.314	-0.0698	1.46	-0.146
TCTTGTTGATCAACAGGAGGTTAAGAAAGATCGA	-0.388	1.08	0.0425	0.962	-0.0113	1.21	-0.165	1.01	2.18	2.1	0.718	0.445	1.15	0.996	-0.401	0.703	-0.344	0.688	-0.505	0.432
TCTATTAGTTCATTAGGGCAACCGAAACAGCGGA	1.12	1.73	1.56	1.29	1.34	2.47	1.21	2.92	3.81	3.34	2.92	2.95	1.5	1.13	1.3	1.75	1.7	1.2	1.45	2.64
TAGCCTAGGTCAGAACGGGCCAGTATACGCTATA	1.13	0.618	-0.471	0.47	-0.65	1.31	0.763	0.742	-0.161	0.153	0.749	1.5	-0.735	-1.15	0.155	0.457	-0.462	0.873	-0.513	2.75
GCTGCTAGGTCAACTGATGGTCAGTTAAAGCTCG	3.99	3.11	0.245	2.35	0.46	3.74	2.8	3.25	0.658	2.06	4.66	4.13	-0.118	-0.331	1.79	1.64	-0.519	2.6	-0.0466	4.15
TCTAGCAGGGCAGAGGGTCACTCAAGAGGTACGG	1.06	1.06	-0.469	1.04	-0.996	2.51	2.06	3.48	2.03	3.63	1.26	1.9	-0.31	-0.497	1.22	1.7	-0.546	2.42	-0.749	2.61
TCGAGTGGGTTACCAATGGGGCATTCAGCTTTCT	-1.28	0.53	-0.905	0.75	-0.956	0.859	-0.273	0.677	0.872	0.607	2.12	1.77	-0.245	-0.482	-0.73	-0.197	-0.99	-0.236	-0.45	0.353
CCTAGCAGGCCAGGGTCCCTCAAGCATTTCGCTT	-0.373	-0.567	-0.782	-0.712	-1.31	-0.381	-0.884	-0.699	-1.41	-0.959	-0.423	-0.501	-1.5	-1.43	-0.522	-0.483	-0.449	-0.227	-0.786	-0.0655
ACAACGAGGGCACGCTGAGTTGATAGCAGAGTAG	0.762	0.503	-0.519	0.00813	-0.476	1.58	1.65	1.19	0.248	0.944	3.61	3.13	0.767	0.323	0.345	1.22	0.145	0.573	-0.791	2.63
GCTAGTTGGTCAGTGAAAGGTCACACACCGGTCG	3.55	4.39	4.49	3.7	0.467	4.43	4.64	5.57	3.93	5.67	1.21	2.97	0.254	0.307	3.99	5.13	1.02	5.89	1.88	4.27
TTACCAAAGTGAGCTGAGGTCGTTGATCCAACTC	0.648	0.0425	-0.525	0.222	-1.12	0.635	-0.509	-0.168	0.0696	-0.371	-0.795	-0.309	-0.436	-0.706	-0.866	2.11	0.201	1.44	-1.13	0.34
CGTCCAAGGTCATAGGAGGTCAGTTAAGACAGAT	7.74	7.74	5.66	6.32	1.11	5.68	5.84	5.96	2.29	4.5	3.03	4.5	0.532	0.526	3.95	6.47	4.13	5.73	1.43	5.36
TGTCAAAGTTCAACGGTAACGTAAGTATCCACAC	6.73	5.85	4.19	3.92	1.33	5.05	8.27	7.38	5.3	6.83	0.0114	4.34	1.07	1.67	3.02	4.77	3.78	4.08	1.62	5.03
AGAATGAGGTTATACGTTGATCAGGGAAGAAAGT	2.25	1.89	0.234	1.66	0.0742	3.37	2.03	2.34	1.01	1.78	2.33	2.33	1.31	1.24	1.05	1.18	0.411	1.69	0.556	1.44
TAGCCTAGGTCATGCGGGCCACTATAGTGTCGGC	4.19	3.36	0.309	1.86	-0.164	3.55	2.41	2.65	0.295	1.5	1.87	3.38	-0.194	0.594	1.72	1.69	-0.634	2.72	0.388	3.69
AGTCAAAGTTCAGGACGAGGTAGCGTAAAGCACG	3.74	3.36	1.03	1.58	-0.21	3.13	4.27	4.86	1.87	3.74	-0.637	1.36	-0.194	-0.537	1.46	2.36	0.831	2.26	0.252	4.31
CGTAGTTGGTCAAGGTCACACACGCTATAGGTAC	4.12	3.72	1.39	3.6	0.592	4.13	3.4	3.54	1.47	2.64	1.92	3.93	0.825	0.313	2.32	4.02	1.11	4.18	1.01	4.18
CCAACTAGGTCAAGGACAGTGAATCTCCGCACGC	3.25	2.12	0.634	1.47	0.422	3.96	6.59	5.37	3.19	4.79	7.53	7.55	1.93	1.81	2.38	1.23	0.209	2.01	1.21	3.98
GCTTGTAGATCAAGGTTGAGAAAGACTAAGCTAA	-0.651	-0.5	-0.84	-0.489	-0.831	1.3	2.27	3.37	1.77	3	0.308	0.797	-0.562	-0.558	-0.108	-0.354	-0.235	-0.162	-0.337	-0.367
CAGCCTAGGTCTGGGCCAGTATAGGAGGAACGTT	-0.847	-0.864	-0.89	-1.05	-1.28	-0.798	-0.286	-0.953	-0.869	-0.961	-0.647	-0.716	-1.17	-1.97	-0.842	-0.944	-0.644	-0.724	-0.886	-0.54
CAAACTAGGTCAAGGTCACAGTCGGTTTGTGCCA	6.76	5.24	3.28	4.15	0.607	6.25	9.88	8.18	6.72	8.13	8.39	8.56	6.22	2.94	5.11	5.3	1.75	5.94	1.99	5.17
CAAACTAGGTCACAGAGGTCACAGTCCGTGCGTA	6.73	6.02	6.09	5.37	1.35	6.43	10.1	8.04	6.43	8.12	8.75	9.01	2.8	2.69	5.83	6.57	9.23	7.15	2.78	5.35
ACTTACGGGTCAACGAGGTTATAGTACGCGTATA	6.84	5.12	1.1	4.53	0.951	5.76	5.66	5.72	2.24	4.29	3.12	4.22	1.99	1.76	2.88	5.39	4.31	5.61	1.04	4.13
ATCTCTAGGAAAAGATAGTTCAGTGAATGCAAAT	0.351	0.417	0.457	0.247	0.273	-0.0453	0.305	-0.0709	0.0801	-0.0493	-0.409	-0.0598	0.523	0.248	-0.459	0.432	0.918	-0.0188	1.07	0.49
CCTTACGGGTCTCTGACAGGTTATAGCATTTGGA	-0.234	0.159	-0.00475	-0.0139	-0.262	0.166	0.168	0.115	-0.351	-0.00111	0.625	-0.443	-0.515	-0.237	0.678	-0.13	-0.251	0.185	0.262	0.256
ACAGACAGGTGAGTGAAGGTAACTCTGCTGGACG	0.466	0.168	-0.478	-0.2	-0.638	0.435	0.657	-0.0647	-0.0941	0.019	0.709	0.604	0.385	0.0284	-0.0621	-0.18	-0.457	0.173	-0.76	0.594
